# Measured values published in article PMC7819943, “Rice protein-binding microarrays: a tool to detect cis-acting elements near promoter regions in rice”.
# In all, about 39,000 sequences were measured (“fluorescence intensity (a.u.)”: median about 4,300, highest 2% from about 39,000 on). Shown is part of a subset that was picked to be rich in the highest values.
# Molecular target: T1, OsSMF1 (Oryza sativa, UniProt Q6ZLB0 1-436)
# T1 sequence: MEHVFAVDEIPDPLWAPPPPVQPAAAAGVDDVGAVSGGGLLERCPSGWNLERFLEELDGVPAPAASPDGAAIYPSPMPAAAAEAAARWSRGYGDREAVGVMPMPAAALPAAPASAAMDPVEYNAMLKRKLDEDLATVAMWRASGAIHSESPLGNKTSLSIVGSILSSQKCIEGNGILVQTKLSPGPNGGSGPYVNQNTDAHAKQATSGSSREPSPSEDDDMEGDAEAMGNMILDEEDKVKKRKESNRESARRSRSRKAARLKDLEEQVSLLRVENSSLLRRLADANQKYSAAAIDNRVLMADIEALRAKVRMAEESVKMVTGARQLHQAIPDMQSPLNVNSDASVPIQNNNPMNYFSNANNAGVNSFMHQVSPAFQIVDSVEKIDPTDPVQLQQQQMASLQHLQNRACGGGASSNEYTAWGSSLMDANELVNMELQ
# Assay: protein-binding microarray (RPBM); PBS, 2% BSA, 51.3 ng/ul salmon testes DNA, 50 uM zinc acetate, 200 nM TF, 25 C, 1 h; high values mean tight binding
# Settings: protein: recombinant; tags: N-terminal polyhistidine and DsRed monomer fusion (pET32a); chain copies: 2; label: CyDye5-dUTP incorporated in the synthesized complementary strand; 3' TTTTT single-stranded linker to array surface; dsDNA, one strand shown
# Outline: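 In PBS with 2% BSA, salmon testes DNA and 50 µM zinc acetate, 200 nM protein was incubated on a custom Agilent array at 25 °C for 1 h and then washed off. The array had been made double-stranded by primer extension with Cy5-dUTP and blocked with 2% BSA. The proteins were transcription factors fused N-terminally to polyhistidine and DsRed, expressed in E. coli BL21-CodonPlus and purified on Ni–NTA. The binding signal is per-feature fluorescence intensity (arbitrary units) from an Axon 4000B scanner.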
row,Sequence,binding signal
1,CAATCATCAGCCACGTCCGCCGCCGCTTCAGCTGGATCGGCGGAGTCACCTAGTGCAG,4290 fluorescence intensity (a.u.)
2,CAGTTCTTAAACTTGTAAAGTTGTGTCATATACCACATTACGGAGTCACCTAGTGCAG,39600 fluorescence intensity (a.u.)
3,ACACGCCACGCCGCCACCTCCACTTCGTTAACCCTTCTCCCGGAGTCACCTAGTGCAG,5410 fluorescence intensity (a.u.)
4,CGTGTCATTGTCCAAAATGTCAAAGAAATATGGAACCGGACGGAGTCACCTAGTGCAG,15200 fluorescence intensity (a.u.)
5,ATACATAGCCATATATAAAATTAATGTGATAACATATTCTCGGAGTCACCTAGTGCAG,3660 fluorescence intensity (a.u.)
6,GCAATCCCACGTTATCCATCACCCCACCGGGGAAGCCCAACGGAGTCACCTAGTGCAG,3310 fluorescence intensity (a.u.)
7,TGACAGGTTGATGTGATGGAAAAGGACTGAAGGTTGGATCCGGAGTCACCTAGTGCAG,42400 fluorescence intensity (a.u.)
8,TGTGTTCCCTTTCGGTACGTTGTATTTCGACCCTGACGTTCGGAGTCACCTAGTGCAG,42700 fluorescence intensity (a.u.)
9,TGCTTCGCCAGTGAATCGCGTGGATATAAATGGGCCTCTCCGGAGTCACCTAGTGCAG,3440 fluorescence intensity (a.u.)
10,TTCTATAGAAGCTTTCTCTCTTAAAACTCTACCAAAATTTCGGAGTCACCTAGTGCAG,24000 fluorescence intensity (a.u.)
11,GACCAAACCTCCAATTAACAAGGTAGTTTAACACACATCACGGAGTCACCTAGTGCAG,16100 fluorescence intensity (a.u.)
12,TGCGCCGATAGCTCCTGTCAACGTGTCACGCGCTGCGCCTCGGAGTCACCTAGTGCAG,8650 fluorescence intensity (a.u.)
13,CGTGGTGGACGGCCTCGACGAGGCGATCTGCCCGGTGGCGCGGAGTCACCTAGTGCAG,3240 fluorescence intensity (a.u.)
14,ACCGCATCACATCAAGCATCCACCAACCAACCCAACAACACGGAGTCACCTAGTGCAG,3910 fluorescence intensity (a.u.)
15,TGGGTTGAATATGAGCTTGAATATTGGTGGAGTGATACATCGGAGTCACCTAGTGCAG,3240 fluorescence intensity (a.u.)
16,ACCACTCTACCACAACCATTACGCTATCCGCCACGAGCAACGGAGTCACCTAGTGCAG,3270 fluorescence intensity (a.u.)
17,GCGCGCGCGCGCGGGCATAGGCGACGCCGCGACGGTGCGGCGGAGTCACCTAGTGCAG,3890 fluorescence intensity (a.u.)
18,GCGCGCGCGGCGTTCGGGAGGAAGCGGAAGAGCGCGCCGGCGGAGTCACCTAGTGCAG,47000 fluorescence intensity (a.u.)
19,CCTCTCGTGGCATCGCATCGCATCGTGTCCTCTGCGACTGCGGAGTCACCTAGTGCAG,3630 fluorescence intensity (a.u.)
20,TCCACATGCTAATTTGTGGTGTCAGATACCTGAATACTCCCGGAGTCACCTAGTGCAG,41400 fluorescence intensity (a.u.)
21,CTCCGTCCACTGGACAGGGCAGAGGCTGCCTACCAGACACCGGAGTCACCTAGTGCAG,4640 fluorescence intensity (a.u.)

row,Sequence,binding signal
1,GGGAGGAAGAAGAAAGGGAGAGAGAGGGGATGACATGTGGCGGAGTCACCTAGTGCAG,5680 fluorescence intensity (a.u.)
2,AACCTCAATGTTCCACGTCATCATTAATTTACAGCCGTTGCGGAGTCACCTAGTGCAG,39400 fluorescence intensity (a.u.)
3,TCTATATTCTACTCAATGCTTGGTTCTAAATTGGCCTCAACGGAGTCACCTAGTGCAG,24700 fluorescence intensity (a.u.)
4,AAAATATATTACTACCTCCGTTTCATATTATAAGACTTTCCGGAGTCACCTAGTGCAG,65400 fluorescence intensity (a.u.)
5,GCATGCGGGATAGGAGCTTGACTAGCATGACGAGGCAGAACGGAGTCACCTAGTGCAG,5890 fluorescence intensity (a.u.)
6,TTATTCATACATGTCACTGCCAGGCTGCTGTCTACTTCTTCGGAGTCACCTAGTGCAG,4950 fluorescence intensity (a.u.)
7,AGCCGCGGTCACGCACGCCACGCGTTCGATCGATCGATCACGGAGTCACCTAGTGCAG,4120 fluorescence intensity (a.u.)
8,ACGGTAGGAGCTGCAGCGGTCGGGGTGGGAGCAGGGGTCGCGGAGTCACCTAGTGCAG,3440 fluorescence intensity (a.u.)
9,ATCTGCTTTGTGAGGCACATGAAGCTGGAGATATCTGTCACGGAGTCACCTAGTGCAG,4740 fluorescence intensity (a.u.)
10,TTCAAATGCCACCTAAACGCCACGTCAACCCCATAGACTACGGAGTCACCTAGTGCAG,15600 fluorescence intensity (a.u.)
11,ATGGGGTGGATGCGTCAGAATTTACATAGGCACGGAACGTCGGAGTCACCTAGTGCAG,5800 fluorescence intensity (a.u.)
12,CCCAGCTGTCTTTCCTCCAGGTCACCTGACAAATGTCACTCGGAGTCACCTAGTGCAG,3950 fluorescence intensity (a.u.)
13,TCTTGACATCCGGAATCATCACGCTCTTCCCAATCGAGGTCGGAGTCACCTAGTGCAG,3680 fluorescence intensity (a.u.)
14,CCGGACCAAAATGACGTGCCTTAGGCCGGGCCGCCAGCCTCGGAGTCACCTAGTGCAG,3830 fluorescence intensity (a.u.)
15,TCACGAGCCGACACGTGTCTCCTGACGTGGTACCCTTTCCCGGAGTCACCTAGTGCAG,21900 fluorescence intensity (a.u.)
16,AATAATGGGCTGAAAATATGTGACGCGAGGCGAGGGTCCCCGGAGTCACCTAGTGCAG,3260 fluorescence intensity (a.u.)
17,GCGCCCTCCTCCTGCCACGTCGGTTCGCGTGCGCCACGGTCGGAGTCACCTAGTGCAG,19500 fluorescence intensity (a.u.)
18,CACGCCAACTAGGATGGATAGATGGGCCACATGTATTCCACGGAGTCACCTAGTGCAG,3530 fluorescence intensity (a.u.)
19,TGTTAGTTTTGCATGCACAGAGATGATTAGGCAGTAGCAACGGAGTCACCTAGTGCAG,3940 fluorescence intensity (a.u.)
20,ATACCGGTGCGTTACAACGAGGTGAATGTTATTTTAATTTCGGAGTCACCTAGTGCAG,25200 fluorescence intensity (a.u.)
21,CTGCAGTACAACAAACATGATAGTACTTGAAATCATCTTGCGGAGTCACCTAGTGCAG,27400 fluorescence intensity (a.u.)
